USP30 inh – blocks human USP30 ubiquitin-rhodamine cleavage. purified USP30, Ub-rhodamine cleavage fluorescence. 5.3% of 47,000 active. inhibition, % at 25 µM. Q70CQ3
USP28 block – blocks human USP28 ubiquitin-rhodamine cleavage; inhibition, % at 25 µM; Q96RU2; purified USP28, Ub-rhodamine cleavage fluorescence, 30 min; 3% of 47,000 active
USP8 inh – human USP8 deubiquitinase inhibition; P40818; purified USP8, Ub-rhodamine cleavage fluorescence, 30 min; inhibition, % at 20 µM; 4.2% of 47,000 active; AID 1645853
Target sequence (P40818 whole entry, looked up): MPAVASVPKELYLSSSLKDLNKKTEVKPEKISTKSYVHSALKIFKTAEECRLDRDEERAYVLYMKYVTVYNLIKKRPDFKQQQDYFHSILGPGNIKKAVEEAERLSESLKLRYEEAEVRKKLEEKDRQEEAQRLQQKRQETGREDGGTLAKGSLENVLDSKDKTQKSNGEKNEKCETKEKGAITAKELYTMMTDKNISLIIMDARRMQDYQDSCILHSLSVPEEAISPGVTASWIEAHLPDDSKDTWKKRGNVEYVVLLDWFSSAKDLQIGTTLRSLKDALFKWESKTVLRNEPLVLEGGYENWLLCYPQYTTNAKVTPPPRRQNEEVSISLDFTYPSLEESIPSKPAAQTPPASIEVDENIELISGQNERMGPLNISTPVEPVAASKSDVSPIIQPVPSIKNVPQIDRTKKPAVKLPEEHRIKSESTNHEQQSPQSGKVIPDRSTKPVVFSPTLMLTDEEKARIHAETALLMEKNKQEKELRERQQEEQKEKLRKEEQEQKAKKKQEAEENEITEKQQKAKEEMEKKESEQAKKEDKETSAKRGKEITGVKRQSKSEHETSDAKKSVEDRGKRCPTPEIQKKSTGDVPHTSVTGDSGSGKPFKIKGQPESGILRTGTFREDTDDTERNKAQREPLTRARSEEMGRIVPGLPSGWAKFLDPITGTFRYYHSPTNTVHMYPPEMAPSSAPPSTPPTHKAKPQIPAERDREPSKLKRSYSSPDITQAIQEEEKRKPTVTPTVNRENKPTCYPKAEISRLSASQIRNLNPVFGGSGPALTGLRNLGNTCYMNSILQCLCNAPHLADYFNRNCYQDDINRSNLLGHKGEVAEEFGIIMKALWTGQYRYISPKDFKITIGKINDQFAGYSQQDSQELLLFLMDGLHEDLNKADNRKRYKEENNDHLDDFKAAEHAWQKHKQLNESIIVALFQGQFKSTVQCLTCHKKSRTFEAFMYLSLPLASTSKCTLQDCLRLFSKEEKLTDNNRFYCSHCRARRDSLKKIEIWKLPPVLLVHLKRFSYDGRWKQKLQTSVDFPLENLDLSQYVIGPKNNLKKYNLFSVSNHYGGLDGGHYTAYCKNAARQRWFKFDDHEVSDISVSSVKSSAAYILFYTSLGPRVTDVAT
USP17 block – blocks human USP17 ubiquitin-rhodamine cleavage | A8MUK1 | purified USP17, Ub-rhodamine cleavage fluorescence, 3 h | inhibition, % at 50 µM | 6.5% of 47,000 active
A number is an active result; n = inactive; x = not tested or not shown. In the library only some 13% were active in any assay of this set; here they are far more common. Rule as the data show it: active = inhibition above about 30%; inactive = the rest.

SMILES	USP30 inh	USP28 block	USP8 inh	USP17 block
CCNC(=O)c1cn(-c2ccc(S(=O)(=O)N3CCCC(C)C3)cn2)cn1 (stereo unspecified)	x	x	n	44
Cc1cc(O)c2c3c(c(O)cc2c1)C(=O)c1c(O)cccc1C3=O	n	73	n	63
CC(=O)Nc1ccc(S(=O)(=O)Nc2ccc(Nc3ccc(-n4cccn4)nn3)cc2)cc1	50	n	n	36
c1ccc(CNc2nnc(-c3nc(C4CC4)no3)c3ccccc23)cc1	x	x	n	n
O=C(C1CCCC1)N1Cc2ccccc2CC2(CCCN2Cc2cccnc2)C1 (stereo unspecified)	n	n	n	n
O=c1[nH]c(-c2cccnc2)nc2c1CCN(Cc1[nH]c3ccccc3c1Cl)C2	n	n	37	n
CC(C)c1ccc(NC(=O)COC(=O)c2ccc3[nH]c4c(c3c2)CCCC4)cc1	n	n	n	58.0
COC(=O)c1cc(OC)cc(O)c1OC(=O)c1c(O)cc2cc(C)oc(=O)c2c1O	n	n	n	n
Cc1noc(C)c1CC(=O)N1CCC(Nc2cccnc2)C1 (stereo unspecified)	n	n	n	n
COc1ccc(OC)c(NC(=O)c2ccc(-n3nnnc3SC)cc2)c1	n	n	n	80
COc1ccc(Cn2nnc(C(=O)N3CCCCC3)c2-n2cccc2)cc1	n	n	n	30
Cc1nc(SCC(=O)NC2CCCC2)c2oc3ccccc3c2n1	38.3	n	n	n
CC1Cc2nc3ccccc3n2CCN1Cc1ccc(OCCO)cc1 (stereo unspecified)	n	n	n	n
Cc1cc(NC(=O)c2oc3c(F)cccc3c2C)no1	n	n	n	n
CC(=O)N1C[C@H]2C3(CCN(C(=O)c4cccnc4)CC3)CC[C@@]2(C(=O)N(C)C)C1	n	n	n	n
CC(=O)CSc1nc(C)nc2c1oc1ccccc12	n	n	n	n
O=C(Nc1ccc(Cl)cc1)N1CCCN(Cc2cccc3ccccc23)CC1	n	n	n	n
COc1ccc(C)cc1NC(=O)Nc1nnc(CC(=O)NCc2ccccc2)s1	n	n	38	n
CC(C)N1CC[C@@H]2[C@H]1C(=O)NC[C@H](CCC(=O)N1CCN(c3ccccn3)CC1)N2C	39	42	62	n
COc1ccc(CN(C(=O)/C=C/c2ccc(C)cc2)C2CCS(=O)(=O)C2)cc1 (stereo unspecified)	n	n	n	n
O=C(c1ccccc1)N1CCC(c2cccc(Cc3cccc(F)c3)n2)CC1	n	43	n	n
O=C(CC1CCCC1)N1CCCC(c2nn(CCOc3ccccc3)c3nccnc23)C1 (stereo unspecified)	n	n	n	n
CCc1nnc(-c2nnc(N3CCN(C)CC3)c3ccccc23)o1	n	n	n	n
O=C(N[C@H]1[C@H](O)[C@H](O)C[C@@H]1C1CCCCC1)C1CC1	48.8	n	n	n
CC(OC(=O)c1ccc2c(=O)n3c(nc2c1)CCCCC3)C(=O)NC1CCCC1 (stereo unspecified)	47	n	n	31
SMILES	USP30 inh	USP28 block	USP8 inh	USP17 block
Cc1ccc(-n2ncc3c(O)c(C(=O)Nc4ccccc4F)c(=O)[nH]c32)cc1	n	n	83	n
CC1(C(=O)NCc2ccccc2)Cn2c(cc3ccccc32)C(=O)N1Cc1cccnc1 (stereo unspecified)	n	n	n	n
O=C(Cn1cc(S(=O)(=O)N2CCCC2)ccc1=O)Nc1cccc(F)c1	n	n	n	n
O=C(NCCc1nc2ccccc2[nH]1)c1[nH]nc2c1CCc1ccccc1-2	45	n	n	n
CCNC(=O)N1CCC2(CC1)c1ncc(-c3cccnc3)n1CCN2C	n	n	n	n
N#Cc1cc([N+](=O)[O-])ccc1N1CCN(c2ccc(O)cc2)CC1	35	n	n	32
Cc1ccc(NC(=O)c2sc(=S)n(CCc3ccccc3)c2N)cc1	44	n	n	76
CCc1ccc(OCC(=O)Nc2cccc(-c3nc4ccccc4s3)c2)cc1	36	n	n	n
CCOc1ccc2[nH]c3c(=O)n(CCC4=CCCCC4)cnc3c2c1	n	n	47	x
Cc1ccc(CC(=O)NCC(=O)Nc2nc3ccccc3[nH]2)cc1	n	n	n	45
COc1ccc(NC(=O)c2ccnc(Nc3cccc(OC)c3)c2)cc1	n	n	n	32
COc1ccc(CC(NC(C)=O)C(=O)NC2CCN(c3c(Cc4ccccc4)c(C)nc4ncnn34)CC2)cc1OC (stereo unspecified)	71	n	n	47
COc1ccc(-c2ocnc2C(=O)Nc2ccc(C)c(F)c2)cc1OC	n	n	n	n
Cc1nc(SCc2ccccc2C)c2oc3ccccc3c2n1	x	x	n	60.2
O=S(=O)(c1ccccc1)c1nnn2c1nc(Nc1ccc(F)cc1)c1ccccc12	n	n	52	n
Cc1cc(-c2cnc(NC3CC3)nc2-c2ccc(C)o2)on1	n	n	n	n
CCOc1ccc(NS(=O)(=O)c2ccc(NC(=O)COc3ccccc3C)cc2)cc1	43	n	n	n
O=C(NC(c1ccccc1)c1cccnc1)C1CCCCC1 (stereo unspecified)	n	n	n	n
Cc1cc(-c2ccnc3c(C#N)cnn23)c(C)s1	n	n	n	67
O=C(COc1ccc(F)cc1)NCc1csc(-c2ccccc2)n1	n	n	n	n
COc1ccc(-c2ccc(CC3CN(C(=O)c4cccc(OC)c4)CCNC3=O)cc2)cc1 (stereo unspecified)	n	n	n	n
COc1ccc(CCNCc2cc3c(C)nn(-c4ccc(Cl)cc4)c3[nH]c2=O)cc1OC	n	n	78	n
O=C(NCc1ccccc1)c1ccc2c(=O)n(-c3ccccc3)c(=O)[nH]c2c1	n	n	n	66.2
Cc1cc(N2C(=O)c3oc4ccc(F)cc4c(=O)c3C2c2cccc(OCc3ccccc3)c2)no1 (stereo unspecified)	n	n	n	n
O=C(NC(Cc1ccccc1)c1nc2ccccc2[nH]1)c1nc(Cl)ccc1Cl (stereo unspecified)	n	n	n	n
SMILES	USP30 inh	USP28 block	USP8 inh	USP17 block
Nc1cccc(F)c1-c1nc(-c2ccncc2)n[nH]1	n	n	n	n
COC(=O)c1ccc2c(=O)n(CCCCCC(=O)NCCC3=CCCCC3)c(=O)[nH]c2c1	n	n	n	n
CC(NC(=O)COc1ccc2oc3ccccc3c2c1)c1ccccc1 (stereo unspecified)	n	n	n	42
COc1cc(NC(=O)Nc2nnc(CC(=O)N3CCCCC3)s2)cc(OC)c1	n	n	n	n
CCOC(=O)N1C[C@@H](C(N)=O)[C@@H]2Oc3ccccc3[C@@H]21	n	n	n	n
Cc1ccc2nc(SCC(=O)NCc3ccccc3)nc(=O)n2c1	n	n	n	n
CCOc1ccc(CC2C(=O)Nc3ccc(Cl)cc32)cc1OC (stereo unspecified)	n	n	n	n
Cc1ccc(C2C(C(=O)c3cccs3)=C(O)C(=O)N2CCN2CCOCC2)cc1 (stereo unspecified)	n	n	n	n
O=C(NCc1ccccn1)c1oc2ccccc2c1CSc1ncn[nH]1	n	n	n	n
COc1ccc(NC(=O)c2cnc(N3CCOCC3)nc2C)cc1	n	n	n	n
